Screens deposited in PubChem BioAssay by National Center for Advancing Translational Sciences (NCATS).
SMN2 splice up: qHTS Assay for Enhancers of SMN2 Splice Variant Expression. HEK293 SMN2-luciferase splicing reporter, luminescence, 30-36 h. Potency, µM (titrated, usually from 46.1 µM), usual class: activators. 2.8% of 210,000 active; also: nearly all actives have a fitted effect of over 55% in size
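HEK293 cells carry an SMN2 […]–luciferase reporter in which exon 7 inclusion puts luciferase in frame. Cells were plated 10-12 h before compound addition, then incubated 30-36 h at 37C. ONE-Glo luminescence was read; sodium butyrate at 4.5 mM final served as control.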
NPC1 promoter act: qHTS Assay for NPC1 Promoter Activators. Huh7 NPC1 promoter luciferase reporter, 24 h. Potency, µM (titrated, usually from 9.22 µM), hits mostly activators. 2.4% of 320,000 active. AID 485313, 2010; also: nearly all actives have a fitted effect of over 60% in size
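Cells: Huh7 expressing luciferase under the NPC1 promoter, 1500/well. Seeded 2 h, compound added, incubated 24 h at 37 °C. Luciferase reagent, 10 min ambient, then luminescence.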
ELG1 genotoxic: qHTS screen for small molecules that induce genotoxicity in human embryonic kidney (HEK293T) cells expressing luciferase-tagged ELG1 | HEK293T ELG1-luciferase reporter, luminescence, 16 h | Potency, µM (titrated, usually from 46 µM), usual class: activators | 1.3% of 330,000 active; also: nearly all actives have a fitted effect of over 60% in size
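Cells (2,000/well) expressing the ELG1-luciferase fusion are dosed by pin tool and kept 16 hr at 37 °C, 5% CO2. Signal comes from ONE-Glo luciferase reagent after 30 min at room temperature.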
FLuc counter: qHTS profiling assay for firefly luciferase inhibitor/activator using purifed enzyme and Km concentrations of substrates (counterscreen for miR-21 project); Potency, µM (titrated, usually from 57.5 µM), usual class: inhibitors; 6.9% of 360,000 active; purified FLuc, Km substrates, luminescence inhibition; Luciferin 4-monooxygenase (Photinus pyralis), P08659; AID 588342, 2011; also: nearly all actives have a fitted effect of over 55% in size
Target sequence (P08659 whole entry, looked up): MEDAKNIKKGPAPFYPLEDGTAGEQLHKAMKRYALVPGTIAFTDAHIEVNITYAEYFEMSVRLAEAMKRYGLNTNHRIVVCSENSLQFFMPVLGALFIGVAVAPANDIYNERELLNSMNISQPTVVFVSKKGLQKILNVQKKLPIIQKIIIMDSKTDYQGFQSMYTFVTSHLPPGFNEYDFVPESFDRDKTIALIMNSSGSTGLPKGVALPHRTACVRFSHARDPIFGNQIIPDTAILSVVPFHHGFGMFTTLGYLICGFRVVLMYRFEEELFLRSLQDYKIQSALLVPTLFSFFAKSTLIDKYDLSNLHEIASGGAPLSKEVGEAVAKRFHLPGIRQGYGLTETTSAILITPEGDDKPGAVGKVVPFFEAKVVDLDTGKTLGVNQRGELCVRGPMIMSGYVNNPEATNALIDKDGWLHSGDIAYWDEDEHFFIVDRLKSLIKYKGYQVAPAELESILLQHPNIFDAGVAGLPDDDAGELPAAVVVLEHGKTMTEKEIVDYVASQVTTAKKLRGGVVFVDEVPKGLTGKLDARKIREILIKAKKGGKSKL
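Purified P. pyralis luciferase, 10 nM final, with Km-level 10 uM D-luciferin and 10 uM ATP in 50 mM Tris acetate pH 7.5, 10 mM Mg acetate, 0.01% Tween-20, 0.05% BSA; 6-point qHTS titration about 60 µM downward; luminescence read.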
KinaseGlo FLuc: Counterscreen for Luciferase (Kinase-Glo TM) Inhibition; Luciferin 4-monooxygenase (Photuris pensylvanica), Q27757; Kinase-Glo luciferase, ATP luminescence, 8 min; Potency, µM (top dose mostly 38.3 µM), usual class: inhibitors; 0.28% of 200,000 active; also: nearly all actives have a fitted effect of over 60% in size
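Light output from Kinase-Glo luciferase with luciferin and 10 uM ATP in 50 mM imidazole pH 7.2, KCl, MgCl2, Tween 20, BSA; compound pin-delivered, 8-min ambient incubation, then luminescence read.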
Rab9 prom act: qHTS Assay for Rab9 Promoter Activators; Potency, µM (titrated, usually from 9.22 µM), actives largely listed as activators; 2.8% of 320,000 active; Huh7 Rab9 promoter-luciferase reporter, luminescence, 24 h; also: nearly all actives have a fitted effect of over 60% in size
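Huh7 reporter line, Rab9 promoter upstream of luciferase. Compound exposure 24 h at 37 °C in reduced-serum medium with 10% FBS. Read-out: luminescence.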
Hits are given with their value; n = inactive; u = inconclusive; x = no result shown; ! = not active in a repeat; [ ] = dose if it differs, or a comment. Compounds with a hit are over-represented: about 7.5% of the library has one in this group of screens. Calls follow the shape of the dose curve; as a rule, active = well fitted curve in the direction sought with a large enough effect; inconclusive = small, poorly fitted or top-dose-only effect, or another doubt; inactive = no such curve, though single readings can be large; an effect the other way counts as inactive or inconclusive.

SMILES	SMN2 splice up	NPC1 promoter act	ELG1 genotoxic	FLuc counter	KinaseGlo FLuc	Rab9 prom act
CCC(=O)NCCc1nc2cc(NC(=O)c3ccc(F)cc3)ccc2n1C	x	1.3µM	7.3µM	17µM	x	2.8µM
Cc1c(C(=O)OCC(=O)c2ccc3c(c2)OCCO3)oc2ccccc12	n	n	n	9.5µM	n	n
Cc1cc(OCC(=O)Nc2ccc3c(c2)OCCO3)ccc1Cl	n	n	n	19µM	n	n
Cc1cc(C)c2nc(N3CCCC(C(=O)NCCCN4CCOCC4)C3)sc2c1 (stereo unspecified)	14.1µM	n	n	u	n	u
Cc1ccc(NC(=O)CSc2ccc(-c3ccccn3)nn2)cc1	n	n	u	n	n	n
CCOC(=O)N1CCN(Cc2nc3cc(NC(=O)c4ccc(F)cc4)ccc3n2C(C)C)CC1	x	x	x	n	x	x
O=C(NC1CCCCC1)c1cc(-c2ccco2)on1	x	2.5µM	u	6µM	x	1.6µM
CCOC(=O)c1sc(NC(=O)c2c(C)nn(Cc3ccccc3)c2C)cc1C	n	n	n	21µM	n	n
CCc1ccccc1NC(=O)N1CCN(Cc2nc3ccc(C)cc3o2)CC1	x	x	x	n	x	x
Cc1ccc(C)c(Nc2nc(-c3cccnc3)cs2)c1	x	n	n	u	x	n[1.84 µM]
Cc1ccc(C)c(-c2nc3ccc(N)cc3[nH]2)c1	n	n	u	u	n	n
CN(C)S(=O)(=O)N(CC(=O)NCCSc1ccccc1)c1ccccc1	n	x	x	n	x	x
COc1cccc(C2=NOC(C(=O)NC(C)C)C2)c1 (stereo unspecified)	n	n	n	n	n	n
O=C(Nc1ccccc1F)c1ccc(Br)o1	n	n	n	u	n	n
COc1ccc(C)cc1NC(=O)c1cc2c(s1)CCC2	u	n	n	15µM	n	u
O=C(CSc1nncs1)N1CCN(C(=O)c2ccco2)CC1	x	n	n	n	x	n
CNC(=O)Cn1nc(C)c2ccccc2c1=O	n	n	n	n	n	4.5µM
CC1CCCN(C(=O)CSc2nc3ccccc3o2)C1 (stereo unspecified)	n	2.51µM	u	16.9µM	n	3.16µM
CCOC(=O)c1c(C)c(-c2ccccc2)n(CC(=O)Nc2ccc(OCC)cc2)c1C	n	x	x	n	x	x
Cc1ccc(C(=O)COC(=O)c2ccc(Cl)c(N)c2)s1	x	u	n	1.35µM	x	3.16µM
CCOC(=O)c1c(N)n(-c2ccccc2CC)c2nc3ccccc3nc12	x	x	x	n	x	x
CCOC(=O)c1sc2nc3c(SCCC(=O)O)cc(C(=O)c4cc(OC)ccc4O)cn3c(=O)c2c1C	n	n	n	3.01µM	n	n
CCCCC(=O)N1CCCC(c2nc(-c3cccc(OC)c3)no2)C1 (stereo unspecified)	x	u	n	17µM	n	u
CCOC(=O)c1sc(NC(=O)Nc2ccc(Cl)cc2)cc1C	n	n	u	6.7µM	n	n
COc1ccccc1C(=O)Nc1nnc(S(=O)(=O)N2CCCCCC2)s1	x	n	n	11µM!	x	n
